The values below come from PubChem BioAssay (NCATS).

Results filed as inconclusive are left out. Calls of active or inactive are those of the source. Unless noted, calls come from the whole dose curve.

Assay [1] in a line: AP1 Signaling Pathway (AID 357; active = well fitted curve in either direction with a large enough effect, not every such curve was filed as active;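 note: ME-180 reporter cells stimulated with EGF at its EC50 level; % is set by controls: 0 for no effect and ±100 for the full control effect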). Particulars: ME-180 AP-1-bla reporter, EGF-induced, beta-lactamase ratio, 5 h; at 7.69 µM (top of the series) unless noted. The method in brief:
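A ratiometric CCF4 readout (405 nm excitation; 460 and 530 nm emission) quantified AP-1-driven beta-lactamase in ME-180 cells after 5 h with compound and EC50 EGF; AC50 values were derived for activators and inhibitors.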

The target of assay [2] is Glucocorticoid receptor (Homo sapiens) (UniProt P04150). Briefly: GR-GFP Redistribution (AID 450;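 active = compounds whose dose series gives a full or clear partial fitted curve of increased nuclear translocation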; note: potency is the fitted concentration of half-maximal effect). Particulars: U2OS GR-GFP nuclear translocation, laser cytometry, 2 h.
Chain of Glucocorticoid receptor (Homo sapiens) (P04150 whole entry, looked up): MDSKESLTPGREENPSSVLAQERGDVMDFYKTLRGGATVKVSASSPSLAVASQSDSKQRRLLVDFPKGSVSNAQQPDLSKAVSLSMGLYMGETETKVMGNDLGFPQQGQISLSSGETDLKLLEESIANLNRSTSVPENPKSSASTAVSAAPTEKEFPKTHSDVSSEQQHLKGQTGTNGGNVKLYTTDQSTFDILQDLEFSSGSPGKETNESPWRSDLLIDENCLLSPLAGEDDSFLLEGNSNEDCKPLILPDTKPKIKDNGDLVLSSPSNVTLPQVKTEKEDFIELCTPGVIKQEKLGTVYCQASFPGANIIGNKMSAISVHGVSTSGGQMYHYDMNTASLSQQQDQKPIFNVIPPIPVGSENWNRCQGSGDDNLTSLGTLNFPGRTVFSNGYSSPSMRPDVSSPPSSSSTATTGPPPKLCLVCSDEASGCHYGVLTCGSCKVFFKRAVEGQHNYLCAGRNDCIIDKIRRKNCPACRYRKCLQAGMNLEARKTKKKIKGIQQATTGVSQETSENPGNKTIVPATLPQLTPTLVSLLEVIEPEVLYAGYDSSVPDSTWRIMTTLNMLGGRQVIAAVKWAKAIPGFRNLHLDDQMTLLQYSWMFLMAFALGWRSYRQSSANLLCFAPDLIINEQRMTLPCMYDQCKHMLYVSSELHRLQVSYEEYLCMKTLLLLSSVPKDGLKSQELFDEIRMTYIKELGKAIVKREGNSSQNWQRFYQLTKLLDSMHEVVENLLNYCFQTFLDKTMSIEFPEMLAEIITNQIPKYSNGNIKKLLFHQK
Assay [3] shares this target. Briefly: GR-EFC Redistribution (AID 451). Note: potency is the fitted concentration of half-maximal effect. Particulars: CHO-K1 GR-EFC translocation, beta-gal luminescence, 2 h. The method in brief:
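CHO-K1 cells expressing nuclear EA and GR-ED fragments of b-gal; compounds titrated up to 46 uM final, 2 h at 37 C. GR nuclear translocation read as complemented b-gal luminescence after 1 h RT detection.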

The target in assay [4] is 3',5'-cyclic-AMP phosphodiesterase 4B (Homo sapiens) (UniProt Q07343). Briefly: qHTS Assay for Inhibitors of PDE-IV (AID 607; active = well fitted activation curve with a large enough effect in the main read-out, with a control signal flat, not every such curve was filed as active; note: % of control where 0% means no effect). Particulars: HEK293 ACTOne CNG channel cells, membrane potential fluorescence; series mostly up to 22.9 µM. The method in brief:
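The readout is membrane depolarisation from a cAMP-sensing CNG channel, detected with a potential dye at ex 535/em 590. Cells were HEK293-derived (endogenous PDE-IV) at 1000 cells/well, titrated up to 22.9 uM final.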
In general terms: Quantitative high-throughput screening tests each substance at several concentrations.

Assay [5] in a line: qHTS Assay for Lipid Storage Modulators (AID 1519). The note with it: Drosophila S3 cells, BODIPY lipid droplet/cell ratio, laser cytometry, cells loaded with oleic acid. The method in brief: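 Cells seeded at 5,000 per well were treated with compounds over a concentration series and loaded with oleic acid (400 uM, as added). Lipid droplet fluorescence (488 nm excitation, 500-530 nm channel) was read by laser-scanning cytometry and normalized to 20 uM Triacsin C.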

The target of assay [6] is Lysosomal acid glucosylceramidase (Homo sapiens) (UniProt P04062). Briefly: Glucocerebrosidase-p2 (AID 348; in the data active = potency below about 10 µM; note: potency is the fitted concentration of half-maximal effect). The note with it: purified GBA, blue fluorogenic substrate, 40 min. The method in brief:
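Normal human glucocerebrosidase (0.2 nM) with blue fluorogenic substrate (80 uM final) in citrate/phosphate pH 5.9 with 10mM sodium taurocholate, 0.01% tween-20; 40 min RT, NaOH/glycine stop; fluorescence Ex 365/Em 440; AC50 from a titration from 0.6 nM upwards.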

The target in assay [7] is Cytochrome P450 1A2 (Homo sapiens) (UniProt P05177). The assay is described as follows: p450-cyp1a2 (AID 410).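 For activity change, negative = inhibition: -100% = full effect of reference inhibitor.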 Note: potency is the fitted concentration of half-maximal effect. Particulars: recombinant CYP1A2, luciferin-ME demethylation, luminescence; series mostly up to 57 µM. The method in brief:
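20nM CYP1A2, 100uM Luciferin-ME (=Km), 100mM KPO4; cpd 10 min RT; +NADPH regen, 60 min RT; stop/detect 20 min; luminescence. Normalized to furafylline 57 uM = full inhibition.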

A short description of assay [8]: NFAT Signaling Pathway (AID 444; active = well fitted curve in either direction with a large enough effect, not every such curve was filed as active;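 note: carbachol stimulus at about its EC50 of 1 µM final; % is set by controls: 0 for no effect and ±100 for the full control effect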). Particulars: Jurkat NFAT-bla M1, carbachol, beta-lactamase ratio, 5 h; at 7.69 µM (top of the series) unless noted. The method in brief: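 Jurkat cells with NFAT-driven β-lactamase reporter and co-expressed M1 receptor, stimulated with carbachol (final 1 uM, ~EC50), compound titration, 5 h at 37 °C. CCF4 loaded 1 h at RT; 460/530 nm ratio gave %activity and AC50.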

The nature of assay [9]: Stat Signaling Pathway (AID 446; active = well fitted curve in either direction with a large enough effect, not every such curve was filed as active;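 note: ME-180 cervical cancer cells given 40 pM IL-6 alongside compound; SIE-controlled beta-lactamase reporter measured as 460/530 nm FRET emission ratio; % is set by controls: 0 for no effect and ±100 for the full control effect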). The note with it: ME-180 (cervical carcinoma) SIE beta-lactamase reporter, IL-6 stimulated, 5 h; at 7.69 µM (top of the series) unless noted. The method in brief: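 Emission at 460 and 530 nm (excitation 405 nm) reports SIE-controlled beta-lactamase in ME-180 cells. Cells received compound with 40 pM IL-6 for 5 hrs at 37 C; data scaled between 300 pM IL-6 and 125 nM JAK-inhibitor controls.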

The target of assay [10] is Mitogen-activated protein kinase 10 (Mus musculus) (UniProt Q61831). Briefly: JNK3 AlphaScreen Assay (AID 530; active = well fitted curve in either direction with a large enough effect, not every such curve was filed as active;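 note: kinase came from lysate of stimulated human HepG2 cells; signal reports phosphorylation of biotinylated GST-cJun 1-79 at Ser73 with 10 µM ATP; % is set by controls: 0 for no effect and ±100 for the full control effect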). Particulars: JNK3 lysate, c-Jun phosphorylation; series mostly up to 57.1 µM. The method in brief:
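HepG2 lysate (IL-1b/TNFa pre-activated) + biotin-GST-cJun 1-79 + anti-pSer73 cJun; cpd titration, 15 min RT; ATP 10 uM start; Tris pH 7.6, MgCl2, DTT, vanadate; beads in EDTA buffer; AlphaScreen.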

Assay [11] concerns the target Dual specificity protein kinase CLK4 (Homo sapiens) (UniProt Q9HAZ1). Briefly: qHTS Assay for Inhibitors of CDC-like Kinase 4 (Kinase-Glo Assay) (AID 1770; active = well fitted curve in the direction sought with a large enough effect; an effect the other way counts as inactive or inconclusive; note: % is set by controls: 0 for no effect and ±100 for the full control effect; nearly all actives have a fitted effect of over 65% in size). Particulars: recombinant Clk4, Kinase-Glo ATP depletion luminescence; series mostly up to 66.7 µM. The method in brief: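 25 nM Clk4 with 100 uM RS repeat peptide and 1 uM ATP (final) in Tris pH7.5, 10 mM MgCl2, 4.5 h at room temperature. Remaining ATP measured by Kinase-Glo luciferase luminescence.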

Assay [12] addresses Ubiquitin carboxyl-terminal hydrolase 1 (Homo sapiens) (UniProt O94782). Briefly: Inhibitors of USP1/UAF1: Pilot qHTS (AID 504865; active = well fitted curve in the direction sought with a large enough effect; an effect the other way counts as inactive or inconclusive;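 note: rhodamine fluorescence freed from ubiquitin-rhodamine substrate followed over time; top concentration of the series differs between compounds; % is set by controls: 0 for no effect and ±100 for the full control effect; nearly all actives have a fitted effect of over 35% in size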). The note with it: purified USP1/UAF1, Ub-rhodamine cleavage fluorescence; series mostly up to 54.9 µM. The method in brief:
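USP1/UAF1 complex at 1 nM preincubated 15 min at room temperature with compound, then Ub-Rho substrate added at 150 nM final. Fluorescence (480/540 nm) read kinetically in 50 mM HEPES pH 7.8, 0.5 mM EDTA, 1 mM TCEP, 0.1 mg/ml BSA, 0.01% Tween-20.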

Assay [13] concerns the target Cytochrome P450 3A4 (Homo sapiens) (UniProt P08684). Briefly: qHTS Assay for Activators of Cytochrome P450 3A4 (AID 885; active = well fitted curve in the direction sought with a large enough effect; an effect the other way counts as inactive or inconclusive; note: nearly all actives have a fitted effect of over 65% in size). The note with it: recombinant CYP3A4, Luciferin-PPXE luminescence, 60 min; series mostly up to 57.1 µM. The method in brief:
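Activators are scored by enhanced luminescence from CYP3A4 conversion of luciferin-PPXE (25uM, equal to KM) to luciferin, after 60 min at RT with an NADPH-regenerating system.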

Where [14] appears, read: measured here: cell count channel max response.
The mark [15] stands for this setting: measured here: lipid channel max response.

Chain of 3',5'-cyclic-AMP phosphodiesterase 4B (Homo sapiens) (Q07343 whole entry, looked up): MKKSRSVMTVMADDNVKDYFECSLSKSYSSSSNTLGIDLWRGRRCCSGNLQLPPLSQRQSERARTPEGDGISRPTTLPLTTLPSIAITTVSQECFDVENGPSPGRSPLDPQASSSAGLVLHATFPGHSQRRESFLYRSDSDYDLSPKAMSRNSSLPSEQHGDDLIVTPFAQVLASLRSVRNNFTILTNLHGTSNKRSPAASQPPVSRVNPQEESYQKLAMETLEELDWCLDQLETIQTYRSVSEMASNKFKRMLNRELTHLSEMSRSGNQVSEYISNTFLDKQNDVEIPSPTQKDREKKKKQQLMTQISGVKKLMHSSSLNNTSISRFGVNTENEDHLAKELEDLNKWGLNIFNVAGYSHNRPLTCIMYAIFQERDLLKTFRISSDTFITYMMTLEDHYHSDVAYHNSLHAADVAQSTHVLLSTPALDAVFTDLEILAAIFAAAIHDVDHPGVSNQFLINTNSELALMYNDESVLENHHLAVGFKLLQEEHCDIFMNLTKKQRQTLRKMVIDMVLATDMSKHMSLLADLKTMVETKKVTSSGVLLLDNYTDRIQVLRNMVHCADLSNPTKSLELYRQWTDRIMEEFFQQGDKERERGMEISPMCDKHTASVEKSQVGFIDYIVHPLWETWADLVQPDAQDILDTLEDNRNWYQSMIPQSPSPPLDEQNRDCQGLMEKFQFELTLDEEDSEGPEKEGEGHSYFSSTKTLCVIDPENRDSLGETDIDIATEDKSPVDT
Chain of Ubiquitin carboxyl-terminal hydrolase 1 (Homo sapiens) (O94782 whole entry, looked up): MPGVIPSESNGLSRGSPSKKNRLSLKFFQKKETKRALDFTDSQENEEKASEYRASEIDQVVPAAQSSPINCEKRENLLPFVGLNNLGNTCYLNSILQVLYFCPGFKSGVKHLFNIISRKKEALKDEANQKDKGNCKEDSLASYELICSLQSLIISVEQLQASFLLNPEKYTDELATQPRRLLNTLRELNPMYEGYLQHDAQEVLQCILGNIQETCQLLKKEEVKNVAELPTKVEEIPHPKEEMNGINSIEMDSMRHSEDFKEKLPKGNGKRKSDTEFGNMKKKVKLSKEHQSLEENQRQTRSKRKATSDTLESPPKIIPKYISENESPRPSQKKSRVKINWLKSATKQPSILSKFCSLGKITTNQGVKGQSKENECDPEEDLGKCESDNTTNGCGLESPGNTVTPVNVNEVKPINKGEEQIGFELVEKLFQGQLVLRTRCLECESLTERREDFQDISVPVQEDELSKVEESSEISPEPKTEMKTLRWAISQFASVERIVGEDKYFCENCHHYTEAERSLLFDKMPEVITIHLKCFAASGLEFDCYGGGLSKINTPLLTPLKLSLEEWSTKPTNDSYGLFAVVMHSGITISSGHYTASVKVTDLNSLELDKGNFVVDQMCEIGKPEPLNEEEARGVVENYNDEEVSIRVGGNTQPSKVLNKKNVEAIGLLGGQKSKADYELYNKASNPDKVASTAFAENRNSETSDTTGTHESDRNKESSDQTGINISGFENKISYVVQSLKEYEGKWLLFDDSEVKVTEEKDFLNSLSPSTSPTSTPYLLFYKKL
Chain of Dual specificity protein kinase CLK4 (Homo sapiens) (Q9HAZ1 whole entry, looked up): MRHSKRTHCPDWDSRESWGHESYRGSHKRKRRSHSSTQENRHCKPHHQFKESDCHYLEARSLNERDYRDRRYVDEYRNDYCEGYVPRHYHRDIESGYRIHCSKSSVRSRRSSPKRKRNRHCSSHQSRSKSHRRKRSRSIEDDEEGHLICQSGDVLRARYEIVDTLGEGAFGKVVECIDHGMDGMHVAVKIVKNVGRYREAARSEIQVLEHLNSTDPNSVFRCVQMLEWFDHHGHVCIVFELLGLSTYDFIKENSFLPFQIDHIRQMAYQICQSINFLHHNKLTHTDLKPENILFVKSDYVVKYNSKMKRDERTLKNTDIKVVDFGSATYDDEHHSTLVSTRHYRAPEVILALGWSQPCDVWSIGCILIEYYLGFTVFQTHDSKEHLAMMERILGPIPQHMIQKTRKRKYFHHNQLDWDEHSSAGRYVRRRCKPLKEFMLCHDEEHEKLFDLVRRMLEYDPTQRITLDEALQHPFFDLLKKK
Chain of Lysosomal acid glucosylceramidase (Homo sapiens) (P04062 whole entry, looked up): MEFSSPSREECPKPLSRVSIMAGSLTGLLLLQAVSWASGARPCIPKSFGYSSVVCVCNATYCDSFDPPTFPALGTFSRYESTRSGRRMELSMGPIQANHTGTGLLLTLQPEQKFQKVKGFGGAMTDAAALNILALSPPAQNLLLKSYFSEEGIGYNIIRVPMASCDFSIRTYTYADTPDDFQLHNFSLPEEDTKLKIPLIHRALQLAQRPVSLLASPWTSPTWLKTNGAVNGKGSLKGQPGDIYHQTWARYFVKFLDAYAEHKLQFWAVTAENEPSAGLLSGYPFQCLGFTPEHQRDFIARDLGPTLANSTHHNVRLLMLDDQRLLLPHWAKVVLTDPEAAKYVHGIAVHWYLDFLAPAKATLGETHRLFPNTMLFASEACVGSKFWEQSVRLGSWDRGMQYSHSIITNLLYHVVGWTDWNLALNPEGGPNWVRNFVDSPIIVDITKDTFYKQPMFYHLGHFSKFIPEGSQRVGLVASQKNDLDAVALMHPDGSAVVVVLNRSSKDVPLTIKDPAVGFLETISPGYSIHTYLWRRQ
Chain of Cytochrome P450 1A2 (Homo sapiens) (P05177 whole entry, looked up): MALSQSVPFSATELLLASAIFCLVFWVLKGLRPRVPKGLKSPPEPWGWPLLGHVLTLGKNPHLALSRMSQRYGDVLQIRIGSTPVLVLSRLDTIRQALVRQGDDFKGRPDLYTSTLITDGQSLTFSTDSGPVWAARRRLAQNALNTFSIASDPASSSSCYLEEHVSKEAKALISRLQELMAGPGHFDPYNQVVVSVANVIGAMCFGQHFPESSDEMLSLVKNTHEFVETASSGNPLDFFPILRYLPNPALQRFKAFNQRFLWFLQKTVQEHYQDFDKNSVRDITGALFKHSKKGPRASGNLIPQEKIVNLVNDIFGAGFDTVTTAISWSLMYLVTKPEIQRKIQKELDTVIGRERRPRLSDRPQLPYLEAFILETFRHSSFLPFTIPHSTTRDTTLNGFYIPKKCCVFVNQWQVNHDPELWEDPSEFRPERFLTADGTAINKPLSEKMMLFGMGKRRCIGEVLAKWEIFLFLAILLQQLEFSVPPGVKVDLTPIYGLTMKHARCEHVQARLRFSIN
Chain of Cytochrome P450 3A4 (Homo sapiens) (P08684 whole entry, looked up): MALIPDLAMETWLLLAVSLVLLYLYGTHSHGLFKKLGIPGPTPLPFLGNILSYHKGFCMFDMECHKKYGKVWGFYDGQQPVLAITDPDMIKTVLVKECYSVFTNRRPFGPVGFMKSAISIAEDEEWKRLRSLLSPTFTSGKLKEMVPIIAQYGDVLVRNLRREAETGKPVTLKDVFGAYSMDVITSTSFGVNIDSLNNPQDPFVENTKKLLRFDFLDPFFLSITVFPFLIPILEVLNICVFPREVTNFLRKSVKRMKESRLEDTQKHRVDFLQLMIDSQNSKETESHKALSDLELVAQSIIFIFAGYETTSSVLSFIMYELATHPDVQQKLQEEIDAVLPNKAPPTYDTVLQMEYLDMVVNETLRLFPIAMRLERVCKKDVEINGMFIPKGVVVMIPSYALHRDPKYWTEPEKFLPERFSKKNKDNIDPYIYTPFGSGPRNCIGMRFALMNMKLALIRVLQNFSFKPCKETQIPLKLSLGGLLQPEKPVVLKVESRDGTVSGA

In the case of `Cc1cc(/C=C\c2ccc3cc(N(C)C)ccc3[n+]2C)c(C)n1-c1ccccc1`, the activity change, negative = inhibition in assay [1] was 12.4% [at 17.2 µM] (inactive); in assay [5] (at 25.7 µM (top of the series)), -5.56% (inactive). Also, the Potency in [2] and in assay [3] was > 20.6 µM (inactive) in each case. The Potency entry in assay [4] is “inactive”. The max response in assay [5] (setting [14]) was -11.1%; in assay [5] (setting [15]) it was -18.2%.
Take `Nc1ncnc2c1ncn2[C@@H]1O[C@H](COP(=O)(O)OP(=O)(O)OP(=O)(O)OP(=O)(O)OC[C@@H]2O[C@H](n3cnc4c(N)ncnc43)[C@@H](O)[C@@H]2O)[C@H](O)[C@H]1O`: in [5] (at 57.5 µM (top of the series)), the activity change, negative = inhibition was 1.69% (inactive). Further, the results for the max response in assay [5] (setting [14]) and in assay [5] (setting [15]) were 17% and 19.7%, respectively.
On to `COc1ccc(/C=C/C(=O)O)cc1OC`, for which, in [5] (at 57.5 µM (top of the series)), the activity change, negative = inhibition was 14.6% (inactive). The figures for the max response in assay [5] (setting [14]) and in assay [5] (setting [15]) were 4.45% and 26.5%, respectively.
Take `COc1ccc(-c2nc3cnc(N4CCN(C)CC4)nc3n(C3CC3)c2=O)cc1`: the Potency in assay [6] is > 11.4 µM (inactive); in [7], 20 µM (active); in assay [2], > 9.22 µM (inactive); in [3] it was > 46 µM (inactive). The activity change, negative = inhibition was -5.97% (inactive) in [1], -2.54% (inactive) in assay [8] and 2.69% (inactive) in [5] (at 57.5 µM (top of the series)). For the same compound, the activity, negative = inhibition in assay [9] was -7.93% (inactive). Further, the Potency result in assay [10], in assay [4], in assay [11] and in assay [12] was “inactive” each time. The max response was 2.3% in [5] (setting [14]) and 3.44% in [5] (setting [15]).
Regarding `Nc1ncnc2c1nc(Br)n2C1O[C@H]2COP(=O)(O)O[C@@H]2C1O` (stereo not given in full), in assay [5] (at 57.5 µM (top of the series)), the activity change, negative = inhibition was 0.429% (inactive). Further, the max response in assay [5] (setting [14]) came to 27.3%; in assay [5] (setting [15]), 29.9%.
Consider `Cc1noc(C)c1-c1cncnc1N1CCN(C)CC1`, for which the values for the Potency in assay [6], in assay [2] and in assay [3] were > 11.4 µM (inactive), > 46 µM (inactive) and > 46 µM (inactive), respectively. The activity change, negative = inhibition was 1.14% (inactive) in assay [1], -0.298% (inactive) in assay [8] and -1.64% (inactive) in assay [5] (at 57.5 µM (top of the series)). For the same compound, the Potency entry in assay [7], in assay [10], in assay [4], in assay [13], in assay [11] and in [12] was “inactive” each time. Further, in assay [9], the activity, negative = inhibition is 24.7% (inactive). In addition, the max response in [5] (setting [14]) worked out at 15.1%; in [5] (setting [15]), 9.71%.
